Data on 8 molecules can be found in PubChem BioAssay (Tox21).

Unmarked numbers belong to inactive results. Records with an inconclusive call do not appear. Activity calls are given as the source filed them. Unless noted, the call rests on the fitted dose curve.

Assay [1] is described as follows: Nuclear factor erythroid 2-related factor 2/antioxidant responsive element (Nrf2/ARE) small molecule agonists: qHTS cell viability counter screen in human keratinocytes (AID 1919968; active means well fitted curve in the direction sought with a large enough effect in the repeat runs; an effect the other way counts as inactive or inconclusive; further: nearly all actives have a fitted effect of over 55% in size; further: potency means the concentration at half of the fitted maximal effect). In short, it runs like this: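 Seed 1,500 KeratinoSens cells per well, then incubate 5 h at 37 C/5% CO2. Add compounds in DMSO and incubate 23 h. Add CellTiter-Fluor, wait 1 h and read fluorescence.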

Assay [2] can be described thus: Nuclear factor erythroid 2-related factor 2/antioxidant responsive element (Nrf2/ARE) small molecule agonists: luciferase reporter gene qHTS assay in human keratinocytes (AID 1919969). Further: nearly all actives have a fitted effect of over 35% in size. Further: potency means the concentration at half of the fitted maximal effect.
In assay [3] the target is Gonadotropin-releasing hormone receptor (Homo sapiens) (UniProt P30968). Nature of the assay: Human gonadotropin-releasing hormone receptor (GnRHR) small molecule agonists, calcium flux assay in GnRHR-HEK293 cells (AID 1920063). Further: nearly all actives have a fitted effect of over 35% in size. In short, it runs like this: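 Cells: HEK293 stably expressing human GnRHR. Steps: overnight (18 h) culture, 1 h calcium dye loading at 37 C, compound addition, kinetic fluorescence read at 480/540 nm. Each compound tested at 15 concentrations in triplicate.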
Gonadotropin-releasing hormone receptor (Homo sapiens), sequence (P30968 whole entry, looked up): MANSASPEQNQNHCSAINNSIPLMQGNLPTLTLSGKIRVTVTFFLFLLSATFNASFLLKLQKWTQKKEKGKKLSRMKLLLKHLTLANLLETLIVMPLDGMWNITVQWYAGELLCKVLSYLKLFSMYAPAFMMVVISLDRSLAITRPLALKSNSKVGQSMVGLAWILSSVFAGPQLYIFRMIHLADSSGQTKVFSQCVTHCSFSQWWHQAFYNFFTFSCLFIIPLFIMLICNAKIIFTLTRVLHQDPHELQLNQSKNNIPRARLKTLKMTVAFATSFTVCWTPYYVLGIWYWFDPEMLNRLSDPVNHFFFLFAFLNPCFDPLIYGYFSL
For orientation: A change in cytosolic calcium serves as a functional read-out for many receptors and channels.

Assay [4] has as its target KiSS-1 receptor (Homo sapiens) (UniProt Q969F8). Description: Human kisspeptin (KISS1R) small molecule agonists, calcium flux assay in KISS1R-HEK293 cells (AID 1920064; active means well fitted curve in the direction sought with a large enough effect in the repeat runs; an effect the other way counts as inactive or inconclusive). Summed up:
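Cells plated and incubated 18 h; dye added, 1 h at 37 C; compounds in DMSO pinned in; signal read at 480/540 nm every second for 3 min. Each compound tested at 15 concentrations in triplicate.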

Assay [5] is described as follows: G protein-coupled receptor (GPCR) small molecule agonists, calcium flux assay: HEK293 wild type cell line counter screen (AID 1920065). Summed up: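 Counter-screen of the Tox21 10K library for non-specific calcium release: dye-loaded cells received compounds in DMSO and were monitored by kinetic fluorescence (480/540 nm, 3 min). Fifteen concentrations, run in triplicate.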

The nature of assay [6]: p53 small molecule agonists, cell-based qHTS assay with human liver microsomes (AID 1963577).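 Further: p53 response element beta-lactamase reporter cells with liver microsomes plus NADPH.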 Summed up: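 16 h, 37 C exposure of p53RE-bla cells to compounds with human liver microsomes and NADPH (0.5 mg/mL final each); detection via LiveBLAzer mixture, 2 h dark at room temperature.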
For orientation: In qHTS, concentration-response curves come from the screen itself.

A short description of assay [7]: p53 small molecule agonists, cell-based qHTS assay with rat liver microsomes (AID 1963578). In short, it runs like this:
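With rat liver microsomes and NADPH present (0.5 mg/mL final each), p53RE-bla cells are treated with compound for 16 h at 37 C. LiveBLAzer detection mixture is then applied for 2 h at room temperature in the dark.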

A short description of assay [8]: p53 small molecule agonists, cell-based qHTS assay with human liver microsomes: qHTS cell viability counter screen (AID 1963579). Further: nearly all actives have a fitted effect of over 45% in size. Further: potency means the concentration at half of the fitted maximal effect. Summed up:
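In this multiplexed counter screen, the reporter plates were subsequently treated with CellTiter-Glo so that cell viability, reflected by luminescence, could be recorded for p53RE-bla cells dosed 16 h with compounds under microsomal activation (HLM and NADPH).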

Assay [9] can be described thus: p53 small molecule agonists, cell-based qHTS assay with rat liver microsomes: qHTS cell viability counter screen (AID 1963580). Further: nearly all actives have a fitted effect of over 45% in size. In short, it runs like this:
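In HCT-116 cells carrying a p53 response element-bla reporter, compounds were metabolically activated in situ by rat liver microsomes with NADPH over 16 h. Cell ATP content then served as the cytotoxicity measure.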

Assay [10] is described as follows: p53 small molecule agonists, cell-based qHTS assay (AID 1963582; active means well fitted activation curve with a large enough effect in the signal ratio in the repeat runs, not every such curve was filed as active; the % refers to the signal ratio). Summed up:
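Quantitative HTS in p53RE-bla cells: after a 5 h settling period, compounds delivered in DMSO were left on cells for 16 h at 37 C, and reporter induction was measured as fluorescence following 2 h substrate loading.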

A short description of assay [11]: cAMP Responsive Elements (CRE) small molecule agonists, cell-based qHTS assay (AID 1963590). In short, it runs like this:
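Agonist mode qHTS in CRE-bla HEK 293T cells: compounds dosed from DMSO for 3 h at 37 C/5% CO2, followed by LiveBLAzer B/G FRET substrate for 2 h at room temperature.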

The nature of assay [12]: cAMP Responsive Elements (CRE) small molecule antagonists, cell-based qHTS assay (AID 1963591; active means well fitted inhibition curve with a large enough effect in the signal ratio in the repeat runs, not every such curve was filed as active; the % refers to the signal ratio; further: potency means the concentration at half of the fitted maximal effect). In short, it runs like this:
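Antagonist mode: test compounds are co-incubated with the adenylyl cyclase activator NKH477 (0.25 uM final) on CRE-bla HEK293T cells for 3 h at 37 °C, followed by LiveBLAzer substrate loading.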

Assay [13] addresses Beta-2 adrenergic receptor (Homo sapiens) (UniProt P07550). Description: Adrenergic beta2 receptor (ADRB2) small molecule antagonists, cell-based qHTS assay (AID 1963592). Further: series mostly up to about 92 µM; nearly all actives have a fitted effect of over 50% in size. In short, it runs like this: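 Cells (CHO, stable ADRB2 overexpression) incubated 18-20hr at 37C; compounds added from DMSO; agonist mix (1nM isoproterenol, 100uM IBMX, 25uM Ro-20-1724) added; 0.5hr RT; d2-cAMP and anti-cAMP-cryptate added; 1hr RT; 665/615 nm read.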

Assay [14] has as its target D(2) dopamine receptor (Homo sapiens) (UniProt P14416). Nature of the assay: Dopamine D2 receptor (DRD2) small molecule agonists, cell-based qHTS assay (AID 1963594). Further: nearly all actives have a fitted effect of over 35% in size. Summed up: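 HEK293 cells stably expressing DRD2 were cultured 24 h at 37 C, then given Ro20-1724 (0.1 mM final) and compounds for 10 min at room temperature. NKH477 (200nM) was then added for 30 min. cAMP was read by HTRF.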

Assay [15] has the same target. Nature of the assay: Dopamine D2 receptor (DRD2) small molecule antagonists, cell-based qHTS assay (AID 1963595; active means well fitted inhibition curve with a large enough effect in the signal ratio in the repeat runs, with a control signal flat; the % refers to the signal ratio). Summed up:
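Antagonist mode in DRD2-HEK293 cells: after compound addition with 0.1 mM Ro20-1724, cells received quinpirole (12 nM) and NKH477 (200 nM) for 30 min at room temperature; HTRF cAMP read after 1 h detection.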

For assay [16], the target named is 5-hydroxytryptamine receptor 2A (Homo sapiens) (UniProt P28223). Nature of the assay: 5-hydroxytryptamine receptor 2A (HTR2A) small molecule antagonists, cell-based qHTS assay (AID 1963586). Further: nearly all actives have a fitted effect of over 45% in size. Summed up:
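Antagonist-mode intracellular calcium assay: DOI (4 nM) added after 5 min compound pre-incubation at room temperature to dye-loaded HTR2A-CHO cells. Fluorescence followed for 3 min, sampled every second.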

The target is the same in assay [17]. Nature of the assay: 5-hydroxytryptamine receptor 2A (HTR2A) small molecule agonists, cell-based qHTS assay (AID 1963587). Further: nearly all actives have a fitted effect of over 30% in size. Summed up:
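HTR2A-CHO cells, plated 18 h at 37 C/5% CO2, dye-loaded 1 h at 37 C; compounds in DMSO added by pin tool (agonist mode). Intracellular calcium flux read as kinetic fluorescence on FDSS over 2 min at 1 s intervals.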

Assay [18] has as its target Muscarinic acetylcholine receptor M1 (Homo sapiens) (UniProt P11229). Nature of the assay: Cholinergic receptor muscarinic 1 (CHRM1) small molecule antagonists, cell-based qHTS assay (AID 1963588). Further: nearly all actives have a fitted effect of over 40% in size. In short, it runs like this: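 CHRM1-CHO calcium-flux assay, antagonist mode. Cells were seeded 18 h, dye-loaded 1 h at 37 C and given compound for 5 min at RT, then acetylcholine was added at 50nM. FDSS fluorescence was read 3 min; 15 concentrations, three runs.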

For assay [19] the target is unchanged. Nature of the assay: Cholinergic receptor muscarinic 1 (CHRM1) small molecule agonists, cell-based qHTS assay (AID 1963589). Further: nearly all actives have a fitted effect of over 35% in size. Summed up:
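Agonist-mode qHTS in CHO cells stably carrying human muscarinic M1. Intracellular calcium is tracked by fluorescence every second after compound transfer; each compound runs at 15 concentrations in three independent runs.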

Assay [20] concerns the target Beta-2 adrenergic receptor (Homo sapiens) (UniProt P07550). Nature of the assay: Adrenergic beta2 receptor (ADRB2) small molecule agonists, cell-based qHTS assay (AID 1963593).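 Further: CHO cells stably overexpressing human ADRB2.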 In short, it runs like this:
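CHO cells stably over-expressing ADRB2 were plated overnight at 37C, then dosed with compounds plus a stimulation mix containing 100uM IBMX and 25uM Ro-20-1724 for 0.5hr at room temperature. cAMP was measured by HTRF competition, 1hr.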

D(2) dopamine receptor (Homo sapiens), sequence (P14416 whole entry, looked up): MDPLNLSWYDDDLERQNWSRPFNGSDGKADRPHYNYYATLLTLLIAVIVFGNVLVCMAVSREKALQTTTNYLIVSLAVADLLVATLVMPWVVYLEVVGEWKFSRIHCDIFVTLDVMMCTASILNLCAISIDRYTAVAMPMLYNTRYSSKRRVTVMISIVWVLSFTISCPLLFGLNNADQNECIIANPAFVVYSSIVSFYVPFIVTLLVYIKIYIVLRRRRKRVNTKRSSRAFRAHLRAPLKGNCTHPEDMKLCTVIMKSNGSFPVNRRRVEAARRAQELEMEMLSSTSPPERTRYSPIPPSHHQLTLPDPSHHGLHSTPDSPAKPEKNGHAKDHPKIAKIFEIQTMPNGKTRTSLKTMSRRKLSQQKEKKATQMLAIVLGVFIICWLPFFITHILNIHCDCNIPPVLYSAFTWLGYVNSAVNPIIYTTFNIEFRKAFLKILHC
5-hydroxytryptamine receptor 2A (Homo sapiens), sequence (P28223 whole entry, looked up): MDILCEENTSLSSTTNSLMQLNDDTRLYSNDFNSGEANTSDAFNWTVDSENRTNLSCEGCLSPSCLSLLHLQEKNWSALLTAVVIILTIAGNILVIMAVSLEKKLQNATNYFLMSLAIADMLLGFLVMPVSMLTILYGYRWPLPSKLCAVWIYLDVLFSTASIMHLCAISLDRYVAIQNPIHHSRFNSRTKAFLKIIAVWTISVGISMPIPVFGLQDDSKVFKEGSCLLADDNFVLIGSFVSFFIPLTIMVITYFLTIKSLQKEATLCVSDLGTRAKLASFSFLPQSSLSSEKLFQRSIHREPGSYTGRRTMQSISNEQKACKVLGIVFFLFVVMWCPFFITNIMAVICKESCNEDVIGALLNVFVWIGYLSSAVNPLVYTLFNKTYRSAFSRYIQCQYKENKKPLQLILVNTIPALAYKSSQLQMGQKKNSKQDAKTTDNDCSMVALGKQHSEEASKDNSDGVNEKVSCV
Beta-2 adrenergic receptor (Homo sapiens), sequence (P07550 whole entry, looked up): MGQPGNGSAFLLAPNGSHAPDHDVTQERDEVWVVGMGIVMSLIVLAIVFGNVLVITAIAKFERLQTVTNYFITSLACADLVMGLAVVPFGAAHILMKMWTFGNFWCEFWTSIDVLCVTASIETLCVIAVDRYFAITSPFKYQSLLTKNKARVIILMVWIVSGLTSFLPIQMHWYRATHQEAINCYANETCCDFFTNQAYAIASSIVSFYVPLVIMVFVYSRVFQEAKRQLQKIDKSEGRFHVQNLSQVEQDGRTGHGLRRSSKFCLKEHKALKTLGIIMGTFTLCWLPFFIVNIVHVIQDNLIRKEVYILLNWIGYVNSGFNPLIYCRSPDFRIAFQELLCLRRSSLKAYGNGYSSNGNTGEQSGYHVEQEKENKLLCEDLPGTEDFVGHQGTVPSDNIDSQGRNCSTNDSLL
Muscarinic acetylcholine receptor M1 (Homo sapiens), sequence (P11229 whole entry, looked up): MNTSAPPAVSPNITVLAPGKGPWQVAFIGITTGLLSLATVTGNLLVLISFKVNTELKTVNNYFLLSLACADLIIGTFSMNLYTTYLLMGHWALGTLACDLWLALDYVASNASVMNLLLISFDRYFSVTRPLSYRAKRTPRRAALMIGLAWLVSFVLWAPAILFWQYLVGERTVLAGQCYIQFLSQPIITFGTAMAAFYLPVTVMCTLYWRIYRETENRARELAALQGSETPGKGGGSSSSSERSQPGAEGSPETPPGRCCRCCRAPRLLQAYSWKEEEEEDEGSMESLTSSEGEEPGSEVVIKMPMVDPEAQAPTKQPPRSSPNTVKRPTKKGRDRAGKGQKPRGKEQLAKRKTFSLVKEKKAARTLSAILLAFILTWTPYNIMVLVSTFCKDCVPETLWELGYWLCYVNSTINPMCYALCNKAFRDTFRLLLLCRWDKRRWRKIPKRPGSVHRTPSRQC
KiSS-1 receptor (Homo sapiens), sequence (Q969F8 whole entry, looked up): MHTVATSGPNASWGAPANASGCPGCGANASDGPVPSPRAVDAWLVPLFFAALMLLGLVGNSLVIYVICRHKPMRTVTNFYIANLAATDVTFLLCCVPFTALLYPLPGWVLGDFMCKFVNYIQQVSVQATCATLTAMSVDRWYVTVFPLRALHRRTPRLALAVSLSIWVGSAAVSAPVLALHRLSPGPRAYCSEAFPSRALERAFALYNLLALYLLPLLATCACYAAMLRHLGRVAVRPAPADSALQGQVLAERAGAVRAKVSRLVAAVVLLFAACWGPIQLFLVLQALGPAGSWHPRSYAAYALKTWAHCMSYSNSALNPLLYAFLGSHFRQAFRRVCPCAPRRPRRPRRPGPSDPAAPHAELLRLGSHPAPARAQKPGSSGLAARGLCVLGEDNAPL

Consider `CN[C@@H]1[C@H](O)[C@H](NC)[C@H]2O[C@@]3(O)C(=O)C[C@@H](C)O[C@H]3O[C@@H]2[C@H]1O`, for which the Potency result in assay [1], in assay [2], in assay [3], in [6], in assay [7] and in assay [8] was “inactive” in each case. The Potency entry in [9], in [10], in assay [11], in [12], in assay [13] and in [14] was “inactive” in each case. For the same molecule, in assay [15], the Potency result is “inactive”. The outcome in assay [4] and in assay [5] was inactive.

As to `Cc1cc(Br)ccc1NC(=O)CCl`, the Potency in [1] was 30.6 µM (active); in [2], 13.7 µM (active). Also, the Potency entry in assay [3], in assay [6], in [7], in assay [8], in [9] and in assay [16] was “inactive” throughout. Further, the Potency result in assay [17], in assay [18], in [19], in assay [13], in assay [20] and in assay [14] was “inactive” each time. In addition, the Potency result in [15] was “inactive”. Besides, the result in assay [4] and in assay [5] was inactive.

For the molecule `O=C(O)c1cc(N=Nc2ccc([N+](=O)[O-])cc2)ccc1O`, the Potency in [1] was 26.8 µM (active). The Potency result in assay [2], in assay [3], in [6], in [7], in assay [8] and in assay [9] was “inactive” in each case. Further, the Potency result in assay [17], in assay [18], in [19], in assay [13] and in [14] was “inactive” in each case. Moreover, the outcome in [4] and in assay [5] was inactive.

Turning to `CN1CC(=O)N/C1=N/C(=O)Nc1cccc(Cl)c1`, the Potency result in assay [1], in assay [2], in assay [3], in assay [6], in assay [7] and in [8] was “inactive” throughout. The Potency entry in [9], in [16], in assay [17], in assay [18], in assay [19] and in [11] was “inactive” in each case. Further, the Potency result in assay [13], in assay [20] and in [14] was “inactive” throughout. For the same molecule, the outcome in assay [4] and in assay [5] was inactive.

As for `CCOC(=O)CS`, the Potency entry in assay [1], in [3], in [6], in assay [7], in assay [8] and in assay [9] was “inactive” each time. The Potency entry in [16], in assay [17], in [19], in assay [11], in assay [12] and in assay [13] was “inactive” throughout. For the same molecule, the Potency result in assay [14] and in [15] was “inactive” each time. Further, the Potency in assay [2] is 70.5 µM (active). Besides, the result in assay [4] and in assay [5] was inactive.

Take `CCCCCCCCCOC(=O)c1ccc(O)cc1`: the Potency in assay [1] is 26.9 µM (active); in assay [8], 18 µM (active); in assay [12] it was 21.4 µM (active). The Potency entry in [2], in assay [3], in [6], in [7], in [9] and in [16] was “inactive” in each case. The Potency entry in assay [11], in assay [13] and in [14] was “inactive” in each case. Also, the outcome in [4] and in assay [5] was inactive.

As to `O=C(NS(=O)(=O)/C=C/c1ccccc1)c1ccc(F)cc1Cl`, the Potency entry in assay [1], in assay [3], in assay [6], in assay [7], in assay [8] and in assay [9] was “inactive” throughout. Further, the Potency entry in assay [16], in assay [18], in [19], in [11], in [13] and in assay [20] was “inactive” each time. Further, the Potency entry in assay [14] and in [15] was “inactive” throughout. Also, the Potency in assay [2] is 27.3 µM (active). The result in assay [4] and in assay [5] was inactive.

Take `CC(C)Cc1nccs1`: the Potency result in assay [1], in assay [2], in assay [3], in assay [6], in [7] and in [8] was “inactive” throughout. Moreover, the Potency result in assay [9], in assay [17], in assay [19], in assay [12], in assay [13] and in assay [14] was “inactive” in each case. Moreover, the outcome in assay [4] and in assay [5] was inactive.
